Records with an inconclusive call do not appear. The source made the active and inactive calls. Unless noted, the call rests on the fitted dose curve; in most records, active means well fitted curve in the direction sought with a large enough effect; inconclusive means small, poorly fitted or top-dose-only effect, or another doubt; inactive means no such curve, though single readings can be large; an effect the other way counts as inactive or inconclusive.
Tests used:
[1] = MultiTox-Fluor Cytotoxicity Assay - LYMP1-001 - Dead Cells (AID 946);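 further: cells exposed to compound for 16 h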
How it was run: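 Seed 2500 LYMP1-001 cells/well, incubate 5 hr at 37 C; add compound, 16 hr at 37 C; add MultiTox-Fluor reagent, 60 min RT; read dead-cell fluorescence Ex/Em=485/520. Normalize to DMSO and 15 uM tetraoctylammonium bromide.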

[2] = MultiTox-Fluor Cytotoxicity Assay - LYMP1-001 - Live Cells (AID 947)
[3] = Cell Viability - LYMP1-002 - Assay at 16 hr (AID 948)
How it was run: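 LYMP1-002 human lymphoblastoid cells, 2500/well, were treated with compounds for 16 hr at 37 C in complete medium. Viability was read as intracellular ATP by CellTiter-Glo luminescence, and AC50 was derived from a Hill fit to concentration-response data.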

[4] = MultiTox-Fluor Cytotoxicity Assay - LYMP1-002 - Live Cells (AID 955);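 further: cells exposed to compound for 16 hours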
How it was run: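 Cytotoxicity in the human lymphoblastoid line LYMP1-002 is measured as loss of live-cell protease activity after 16 h treatment in complete culture medium. AC50 is derived from Hill-equation fits of qHTS concentration-response data.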

[5] = MultiTox-Fluor Cytotoxicity Assay - LYMP1-002 - Dead Cells (AID 960);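 further: cells exposed to compound for 16 h at 37 °C; nearly all actives have a fitted effect of over 60% in size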
How it was run: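 Acute cytotoxicity in a human lymphoblastoid line is scored as rising dead-cell protease signal after 16 hr exposure at 37 C, measured fluorometrically (485/520).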

[6] = MultiTox-Fluor Cytotoxicity Assay - LYMP1-003 - Dead Cells (AID 961);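 further: cells exposed to compound for 16 h at 37 °C; nearly all actives have a fitted effect of over 70% in size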
How it was run: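 LYMP1-003 lymphoblastoid, 2500 cells/well, 5 hr settle then 16 hr cpd at 37 C; MultiTox-Fluor reagent 60 min RT; Ex/Em 485/520 dead-cell signal; norm. DMSO = 0%, 15 uM tetraoctylammonium bromide = 100%; Hill AC50.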

[7] = MultiTox-Fluor Cytotoxicity Assay - LYMP1-003 - Live Cells (AID 962);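 further: cells exposed to compound for 16 hours at 37 °C; cytotoxic hits lower the live-cell protease signal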
How it was run: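 Cells plated at 2500 per well and incubated 5 hr; compounds added and incubated 16 hr at 37 C; MultiTox-Fluor reagent added for 60 min at room temperature; fluorescence of liberated AFC measured at 405/510 nm.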

[8] = Cell Viability - LYMP1-003 - Assay at 24 hr (AID 963)
How it was run: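 Acute toxicity in LYMP1-003 lymphoblastoid cells: 24 hr compound treatment at 37 C, ATP measured with CellTiter-Glo after 30 min at room temperature. AC50 derived by fitting the Hill equation to qHTS titrations.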

[9] = Cell Viability - LYMP1-003 - Assay at 40 hr (AID 964); further: series mostly up to about 92 µM; nearly all actives have a fitted effect of over 60% in size
How it was run: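 This qHTS cytotoxicity screen treats human lymphoblastoid cells (LYMP1-003) with compounds for 40 hr and quantifies cellular ATP via luciferase luminescence.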

[10] = Cell Viability - LYMP2-003 (AID 965);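 further: cells exposed to compounds for 24 h before reading; nearly all actives have a fitted effect of over 50% in size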
How it was run: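 Human lymphoblastoid LYMP2-003 cells, 2500/well, exposed to compounds for 24 h at 37 C in complete medium. Viability read as intracellular ATP by CellTiter-Glo luminescence; AC50 from Hill-equation fits of qHTS concentration-response data.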

[11] = Cell Viability - LYMP2-009 (AID 968); further: series mostly up to about 92 µM; nearly all actives have a fitted effect of over 55% in size
[12] = Cell Viability - LYMP2-011 (AID 969); further: nearly all actives have a fitted effect of over 60% in size
How it was run: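 Acute toxicity is scored as a concentration-dependent drop in intracellular ATP of a human lymphoblastoid line after 24 hr treatment. Values are AC50s modeled with the Hill equation.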

[13] = Cell Viability - LYMP2-013 (AID 970); further: series mostly up to about 92 µM; nearly all actives have a fitted effect of over 55% in size
How it was run: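 Acute toxicity was measured in human lymphoblastoid cells (2500/well) exposed to compound titrations for 24 hr, with ATP luminescence (CellTiter-Glo) as read-out and AC50 fitted by Hill equation.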

[14] = Cell Viability - LYMP2-015 (AID 971); further: nearly all actives have a fitted effect of over 55% in size
How it was run: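 Acute toxicity was scored as a concentration-dependent drop in intracellular ATP in lymphoblastoid cells after 24 hr compound exposure in complete medium. Detection used CellTiter-Glo luciferase luminescence.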

[15] = Cell Viability - LYMP2-017 (AID 972); further: series mostly up to about 92 µM; nearly all actives have a fitted effect of over 55% in size
How it was run: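 Steps: plate 2500 lymphoblastoid cells per well; incubate 5 hr at 37 C; add compound across a concentration series and incubate 24 hr at 37 C; add CellTiter-Glo and read luminescence after 30 min at room temperature; fit Hill curves for AC50.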

[16] = Cell Viability - LYMP2-019 (AID 973); further: nearly all actives have a fitted effect of over 55% in size
How it was run: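 Cells plated at 2500/well and allowed 5 hr at 37 C before compound addition. After 24 hr incubation, CellTiter-Glo reagent was added, plates sat 30 min at room temperature, and luminescence was recorded.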

[17] = Cell Viability - LYMP2-021 (AID 974)
How it was run: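 Concentration-response cytotoxicity in a human lymphoblastoid line: 24 hr treatment at 37 C in complete culture medium, tetraoctylammonium bromide as positive control, luminescent ATP quantitation as viability measure.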

[18] = Cell Viability - LYMP2-025 (AID 976); further: series mostly up to about 92 µM
How it was run: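 In qHTS format, LYMP2-025 lymphoblastoid cells in complete culture medium received compound for 24 hr; ATP-based CellTiter-Glo signal gave viability, with AC50 derived by Hill equation.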

[19] = qHTS assay for small molecule agonists of the antioxidant response element (ARE) signaling pathway measured by Nrf2-dependant transcriptional activity (AID 720636; active means well fitted curve in the direction sought with a large enough effect in the repeat runs; an effect the other way counts as inactive or inconclusive;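 further: HepG2 cells with an ARE-driven luciferase reporter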)
How it was run: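 HepG2 ARE-luc reporter line, 1% dialyzed FBS; 6 hr attachment at 37 C, compound pinned in, 16 hr at 37 C/5% CO2; ONE-Glo, 30 min RT, luminescence read.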

[20] = qHTS assay for small molecule activators of the human pregnane X receptor (PXR) signaling pathway (AID 720659; call rule not given here)

Measured: Potency

C=CC(=C)CCC=C(C)C
inactive: all assays above

COc1cc(/C=C/c2ccccc2)oc(=O)c1
not listed: [19] | [20]
inactive: all other assays above

O=C(O)c1ccccc1
inactive: all assays above

C=CC(C)(CCC=C(C)C)OC(C)=O (stereo not given)
inactive: [19] | [20]

Source: PubChem BioAssay (NCATS)
